Data on ten compounds can be found in PMC7826789 (International Journal of Molecular Sciences, 2021).

Test systems include EIF2AK1; EPHA1; EPHA2; EPHA3; EPHA4; EPHA5; EPHA6; EPHA7; EPHA8; EPHB1; EPHB2; EPHB3; EPHB4; EPHB6; ERBB2; ERBB3; ERBB4.
Common to all, as to conditions: Compound Concentration (nM):1000
A further test deals with T1, ERK1.
T1 construct: gene MAPK3

The subject of a further test is T2, ERK2.
T2 construct: gene MAPK1

The subject of a further test is T3, ERK3.
T3 construct: gene MAPK6
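Further: KINOMEscan scanMAX binding as percent activity remaining versus control; lower means stronger binding.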

For the compound `COc1ccc2cc(-c3c(-c4ccncc4)nc(-c4ccc(S(C)(=O)=O)cc4C)n3C)ccc2c1` [SB-633825], the “Percent Control” value with EIF2AK1 is recorded as 91%; in the test with EPHA1 it was 89%; with EPHA2 it was 76%; with EPHA3, 90%; in the test on EPHA4, 66%; in the test with EPHA5, 99%. In addition, the “Percent Control” value is 63% in the test with EPHA6; 48% in the test on EPHA7; 69% with EPHA8; 64% in the test with EPHB1; 91% in the test with EPHB2; 80% with EPHB3. Also, the “Percent Control” value in the test with EPHB4 is 73%; in the test on EPHB6 it was 74%; with ERBB2, 12%; in the test with ERBB3 it was 84%; in the test on ERBB4, 22%; with ERK1, 91%. Besides, the figures for the “Percent Control” value in the test with ERK2 and in the test with ERK3 were 95% and 42%, respectively.
Consider `CC1=C(C(=O)Nc2ccc3[nH]ncc3c2)C(c2ccc3ccccc3c2)CC(=O)N1` (centres unmarked) [GSK270822A], for which the “Percent Control” value turned out to be 87% in the test on EIF2AK1; 93% in the test with EPHA1; 88% with EPHA2; 85% in the test with EPHA3; 82% in the test on EPHA4; 100% in the test on EPHA5. Moreover, the “Percent Control” value in the test with EPHA6 was determined as 90%; in the test with EPHA7, 98%; in the test on EPHA8, 99%; with EPHB1, 99%; with EPHB2 it was 86%; with EPHB3 it was 89%. Also, the “Percent Control” value is 84% with EPHB4; 86% with EPHB6; 83% in the test on ERBB2; 100% in the test on ERBB3; 100% in the test on ERBB4; 66% in the test with ERK1. For the same compound, the “Percent Control” value was determined as 79% in the test with ERK2 and 100% with ERK3.
As for `COc1cccc(-n2ncc3c(N/N=C/c4ccncc4)ncnc32)c1` [GW784752X], the “Percent Control” value is listed as 100% in the test on EIF2AK1; 87% in the test with EPHA1; 100% with EPHA2; 100% in the test on EPHA3; 98% with EPHA4; 100% in the test with EPHA5. Moreover, the “Percent Control” value in the test with EPHA6, in the test on EPHA7, with EPHA8, in the test with EPHB1, in the test on EPHB2 and with EPHB3 was 100% each time. The “Percent Control” value in the test with EPHB4 is 100%; in the test on EPHB6 it was 100%; with ERBB2 it was 68%; with ERBB3, 4.9%; in the test with ERBB4, 83%; in the test with ERK1, 100%. Moreover, the “Percent Control” value in the test with ERK2 came to 100%; with ERK3 it was 41%.
In the case of `CC1=C(C(=O)Nc2ccc3[nH]ncc3c2)C(c2ccc(Cl)c(Cl)c2)CC(=O)N1` (centres unmarked) [GSK299115A], the “Percent Control” value in the test with EIF2AK1 was 100%; in the test with EPHA1, 100%; in the test on EPHA2, 98%; with EPHA3, 86%; with EPHA4, 96%; with EPHA5, 95%. The “Percent Control” value is recorded as 100% with EPHA6; 100% in the test on EPHA7; 100% in the test on EPHA8; 74% in the test with EPHB1; 100% with EPHB2; 98% in the test on EPHB3. Further, the “Percent Control” value is 94% with EPHB4; 99% with EPHB6; 92% in the test with ERBB2; 100% in the test with ERBB3; 36% in the test with ERBB4; 72% in the test with ERK1. Besides, the “Percent Control” value in the test on ERK2 stood at 76%; in the test on ERK3, 77%.
In the case of `Cc1cc(O)cc(C)c1/C=C/c1cncc(C(N)=O)c1` [GW435821X], the “Percent Control” value with EIF2AK1 is listed as 100%; in the test on EPHA1, 47%; with EPHA2 it was 62%; with EPHA3 it was 63%; in the test with EPHA4 it was 51%; in the test with EPHA5 it was 88%. Further, the “Percent Control” value in the test on EPHA6 came out at 100%; with EPHA7, 100%; with EPHA8 it was 28%; with EPHB1 it was 82%; in the test with EPHB2, 100%; in the test with EPHB3, 100%. Also, the “Percent Control” value in the test with EPHB4 is 100%; in the test on EPHB6, 6.6%; with ERBB2 it was 61%; with ERBB3 it was 43%; in the test with ERBB4 it was 100%; with ERK1, 100%. Also, the “Percent Control” value with ERK2 and with ERK3 was 100% throughout.
For the compound `NS(=O)(=O)c1ccc(N/N=C2\C(=O)Nc3ccc(C(=O)NCc4ccncc4)cc32)cc1` [GW300657X], the “Percent Control” value came out at 100% in the test with EIF2AK1; 100% with EPHA1; 89% with EPHA2; 100% in the test with EPHA3; 88% with EPHA4; 94% in the test on EPHA5. The “Percent Control” value with EPHA6 is on record as 100%; in the test on EPHA7 it was 100%; in the test with EPHA8, 99%; in the test with EPHB1, 100%; in the test with EPHB2 it was 93%; in the test on EPHB3 it was 98%. Also, the “Percent Control” value with EPHB4 was 100%; in the test on EPHB6, 16%; with ERBB2, 80%; in the test on ERBB3, 53%; in the test on ERBB4, 93%; with ERK1 it was 100%. For the same compound, the “Percent Control” value in the test with ERK2 is given as 88%; with ERK3, 87%.
For the compound `Cl.O=C(Nc1ccc(Oc2ccc3[nH]c(NC(=O)c4ccccc4)nc3c2)cc1)Nc1cc(C(F)(F)F)ccc1F` [GW709042A], the “Percent Control” value in the test on EIF2AK1 worked out at 100%; in the test with EPHA1, 75%; in the test on EPHA2, 69%; in the test with EPHA3, 100%; in the test with EPHA4, 62%; with EPHA5, 90%. Further, the “Percent Control” value was determined as 34% with EPHA6; 54% in the test with EPHA7; 16% in the test on EPHA8; 82% in the test with EPHB1; 76% in the test with EPHB2; 90% with EPHB3. The “Percent Control” value was 84% in the test with EPHB4; 28% in the test on EPHB6; 92% in the test on ERBB2; 70% with ERBB3; 100% in the test on ERBB4; 100% in the test on ERK1. Moreover, the “Percent Control” value with ERK2 was determined as 100%; in the test with ERK3 it was 84%.
For `C[C@@H](Oc1cc(-n2cnc3ccc(OC4CCN(C)CC4)cc32)sc1C(N)=O)c1ccccc1Cl` [GSK579289A], the “Percent Control” value was 62% in the test on EIF2AK1; 69% in the test on EPHA1; 100% with EPHA2; 81% in the test on EPHA3; 97% in the test on EPHA4; 100% with EPHA5. For the same compound, the “Percent Control” value amounted to 96% in the test with EPHA6; 89% in the test with EPHA7; 81% in the test with EPHA8; 82% with EPHB1; 77% in the test on EPHB2; 95% in the test on EPHB3. Besides, the “Percent Control” value is 100% with EPHB4; 75% in the test with EPHB6; 79% in the test on ERBB2; 85% in the test with ERBB3; 90% in the test with ERBB4; 59% in the test with ERK1. For the same compound, the “Percent Control” value in the test with ERK2 was 100%; in the test with ERK3, 97%.
`COc1ccc2[nH]c3c4[nH]c5ccc(OC)cc5c4c4c(c3c2c1)C(=O)NC4=O` [GW296115X]: the “Percent Control” value in the test on EIF2AK1 was 86%; with EPHA1, 93%; with EPHA2 it was 85%; in the test with EPHA3 it was 86%; in the test with EPHA4, 86%; in the test on EPHA5, 85%. The “Percent Control” value was 88% with EPHA6; 86% in the test on EPHA7; 87% in the test on EPHA8; 77% in the test with EPHB1; 84% in the test on EPHB2; 85% with EPHB3. The “Percent Control” value with EPHB4 is 84%; with EPHB6, 7.3%; in the test on ERBB2, 100%; in the test with ERBB3, 85%; with ERBB4, 59%; with ERK1, 85%. Further, the results for the “Percent Control” value with ERK2 and in the test on ERK3 were 76% and 84%, respectively.
In the case of `CCn1c(-c2nonc2N)nc2c(C#CC(C)(C)O)nc(OCCNC)cc21.Cl` [GSK949675], the “Percent Control” value came out at 100% in the test on EIF2AK1; 100% in the test on EPHA1; 100% in the test with EPHA2; 100% in the test with EPHA3; 100% in the test with EPHA4; 98% in the test with EPHA5. For the same compound, the “Percent Control” value in the test on EPHA6 was found to be 100%; with EPHA7, 100%; with EPHA8, 100%; in the test on EPHB1, 100%; in the test on EPHB2, 94%; in the test on EPHB3, 100%. In addition, the “Percent Control” value with EPHB4 is 100%; in the test on EPHB6, 90%; in the test with ERBB2, 57%; in the test with ERBB3, 79%; in the test with ERBB4 it was 100%; in the test with ERK1, 93%. Moreover, the “Percent Control” value is listed as 90% in the test on ERK2 and 100% in the test on ERK3.
